In PubChem BioAssay (NCATS):
Records with an inconclusive call do not appear. The source made the active and inactive calls. Calls follow the shape of the dose curve; as a rule, active = well fitted curve in the direction sought with a large enough effect; inconclusive = small, poorly fitted or top-dose-only effect, or another doubt; inactive = no such curve, though single readings can be large; an effect the other way counts as inactive or inconclusive.

Key:
[1] = system: NAD(P)H diaphorase (Clostridium kluyveri); assay: Diaphorse counterscreen qHTS: Assay Interference Panel against the NCATS CANVASS Library (AID 1347362); conditions: Diaphorase enzyme, resazurin to resorufin fluorescence; series mostly up to 57.5 µM
Text: (§1) Natural products and their derivatives continue to be wellsprings of nascent therapeutic potential. However, many laboratories have limited resources for biological evaluation, leaving their previously isolated or synthesized compounds largely or completely untested. To address this issue, the Canvass library of natural products was assembled (https://tripod.nih.gov/canvass), in collaboration with academic and industry researchers, for quantitative high-throughput screening (qHTS) across a diverse set of cell-based and biochemical assays. The pure (>85% purity by liquid chromatography/mass spectrometry [LC/MS]) Canvass library of 346 natural products were submitted by 45 academic laboratories and companies around the world. […] The library was formatted into 1536-well plates and evaluated in 50 qHTS (in an 11-pnt concentration series) bioassays with broad scope of disease-relevant mechanisms. The resulting data set from 50 different assays was then systematically analyzed to identify overall trends and specific natural products with interesting biological activities. […]
Assay Interference counterscreen protocol 1. […] Fluorescence signal was acquired via the ViewLux plate reader (PerkinElmer) using an excitation filter 525/20, emission filter 598/25; 1000 light energy, 2 second exposure, 2x binning settings.

[2] = target: Luciferin 4-monooxygenase (Photinus pyralis) (UniProt P08659); assay: Firefly luciferase counterscreen qHTS: Assay Interference Panel against the NCATS CANVASS Library (AID 1347363); conditions: purified firefly luciferase, luminescence inhibition, 5 min; series mostly up to 57.5 µM
Luciferin 4-monooxygenase (Photinus pyralis), sequence (P08659 whole entry, looked up): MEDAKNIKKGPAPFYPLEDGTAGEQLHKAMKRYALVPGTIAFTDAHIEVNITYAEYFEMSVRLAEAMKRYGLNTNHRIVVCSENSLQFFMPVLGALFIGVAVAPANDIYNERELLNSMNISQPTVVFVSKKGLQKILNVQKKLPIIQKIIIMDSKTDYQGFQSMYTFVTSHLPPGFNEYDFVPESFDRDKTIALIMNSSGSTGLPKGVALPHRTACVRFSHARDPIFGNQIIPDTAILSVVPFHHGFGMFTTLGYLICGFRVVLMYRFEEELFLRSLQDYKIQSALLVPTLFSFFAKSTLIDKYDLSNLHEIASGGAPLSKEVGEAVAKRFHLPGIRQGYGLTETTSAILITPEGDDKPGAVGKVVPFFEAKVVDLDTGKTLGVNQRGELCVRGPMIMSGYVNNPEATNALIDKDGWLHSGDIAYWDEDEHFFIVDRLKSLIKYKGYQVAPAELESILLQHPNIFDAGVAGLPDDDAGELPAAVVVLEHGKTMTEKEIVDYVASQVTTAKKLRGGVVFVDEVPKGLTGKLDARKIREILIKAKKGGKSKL
Outline: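 Purified P. pyralis luciferase was added to compounds (11-point series) preincubated 15 min at room temperature with substrate containing 0.013 mM D-luciferin and 0.013 mM ATP; luminescence was read after 5 min.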

[3] = KB-8-5-11 Cancer Cell Toxicity qHTS against the NCATS CANVASS Library (AID 1347364); conditions: KB-8-5-11 MDR cells viability, CellTiter-Glo, 72 h; series mostly up to 46.1 µM; also: nearly all actives have a fitted effect of over 75% in size
Outline: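 KB-8-5-11 cells (500/well) in DMEM + 10% FBS were exposed to compounds in an 11-point qHTS series for 72 hr at 37C, 5% CO2. Viability was read by CellTiter-Glo luminescence.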

[4] = KB-3-1 Cancer Cell Toxicity qHTS against the NCATS CANVASS Library (AID 1347366); conditions: KB-3-1 viability, CellTiter-Glo luminescence, 72 h; series mostly up to 46.1 µM; also: nearly all actives have a fitted effect of over 75% in size
Outline: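 CellTiter-Glo luminescence measured viability after 72 h at 37C. KB-3-1 cells were seeded at 500 per well in DMEM/10% FBS.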

[5] = qHTS for ATAD5 Agonist screened against the NCATS CANVASS Library (AID 1347367); conditions: HEK293T ATAD5-luciferase reporter, luminescence, 16 h; series mostly up to 46.1 µM;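 also: luciferase reporter driven by ATAD5 which rises upon DNA damage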
Text: Natural products and their derivatives continue to be wellsprings of nascent therapeutic potential. However, many laboratories have limited resources for biological evaluation, leaving their previously isolated or synthesized compounds largely or completely untested. To address this issue, the Canvass library of natural products was assembled (https://tripod.nih.gov/canvass), in collaboration with academic and industry researchers, for quantitative high-throughput screening (qHTS) across a diverse set of cell-based and biochemical assays. The pure (>85% purity by liquid chromatography/mass spectrometry [LC/MS]) Canvass library of 346 natural products were submitted by 45 academic laboratories and companies around the world. […] The library was formatted into 1536-well plates and evaluated in 50 qHTS (in an 11-pnt concentration series) bioassays with broad scope of disease-relevant mechanisms. The resulting data set from 50 different assays was then systematically analyzed to identify overall trends and specific natural products with interesting biological activities. […] Luminescence intensity is proportional to ATAD5 expression. […]
ATAD5 Agonist assay protocol: 1. […] A second readout of luminescence signal was acquired via the ViewLux plate reader using a clear emission filter, 10 second exposure setting. […]

[6] = MCF7 Cancer Cell Toxicity qHTS against the NCATS CANVASS Library (AID 1347369); conditions: MCF7 viability, ATP luminescence (CellTiter-Glo), 72 h; series mostly up to 46 µM
Outline: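 Cytotoxicity was measured as CellTiterGlo luminescence (ATP) after 72 h at 37 °C. The cells were MCF7 at 500 per well, with an 11-point compound concentration series.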

[7] = qHTS for ATAD5 Antagonist screened against the NCATS CANVASS Library (AID 1347370); conditions: HEK293T-ATAD5-luc, 5-FUrd stimulated, luminescence, 16 h; series mostly up to 46.1 µM;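 also: HEK293T cells carrying an ATAD5 luciferase reporter co-treated with 10 µM 5-fluorouridine; nearly all actives have a fitted effect of over 65% in size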
Outline: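 HEK293T cells with a stably integrated ATAD5-controlled luciferase reporter were exposed to compounds (11-pt) alongside 10 uM 5-fluorouridine as ATAD5 stabilizer for 16hr at 37C. Viability was read by CellTiter-Fluor fluorescence, then ATAD5 by luminescence.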

[8] = J3T Cancer Cell Toxicity qHTS against the NCATS CANVASS Library (AID 1347371); conditions: J3T dog glioma viability, ATP luminescence, 72 h; series mostly up to 46.1 µM;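 also: J3T is a canine glioma cancer cell line seeded at 500 cells per well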
Outline: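 J3T dog glioma cells (500 cells/well) were exposed to compounds in an 11-point series for 72 hr at 37C, 5% CO2. Cytotoxicity was read as ATP content by CellTiterGlo luminescence.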

[9] = target: Nuclear receptor subfamily 1 group I member 3 (Homo sapiens) (UniProt Q14994); assay: qHTS for Constitutive Androstane Receptor (CAR) Antagonist screened against the NCATS CANVASS Library (AID 1347372); conditions: HepG2-hCAR-CYP2B6 luciferase, CITCO-stimulated antagonist mode; series mostly up to 46.1 µM;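 also: cells stimulated with 50 nM CITCO agonist so inhibition reflects antagonism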
Nuclear receptor subfamily 1 group I member 3 (Homo sapiens), sequence (Q14994 whole entry, looked up): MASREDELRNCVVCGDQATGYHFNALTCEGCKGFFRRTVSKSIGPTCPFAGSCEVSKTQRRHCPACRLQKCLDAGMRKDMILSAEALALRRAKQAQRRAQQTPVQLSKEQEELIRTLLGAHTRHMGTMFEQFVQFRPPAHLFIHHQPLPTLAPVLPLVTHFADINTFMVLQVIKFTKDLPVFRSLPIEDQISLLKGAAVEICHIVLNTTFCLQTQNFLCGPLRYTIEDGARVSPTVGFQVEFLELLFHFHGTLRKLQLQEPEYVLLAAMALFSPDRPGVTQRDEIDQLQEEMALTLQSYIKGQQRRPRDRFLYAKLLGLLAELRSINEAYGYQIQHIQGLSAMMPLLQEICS
Text: as §1, with “assays.” for “assays. The pure (>85% purity by liquid chromatography/mass spectrometry [LC/MS]) Canvass library of 346 natural products were submitted by 45 academic laboratories and companies around the world.”
Material: A double-stable (hCAR and CYP2B6-2.2kb) transfected cell line, derived from human hepatoma (HepG2) cells, was utilized for the duration of the quantitative high-throughput screens. […] A first readout of fluorescence signal was acquired via the ViewLux (PerkinElmer) plate reader using a FITC dichroic mirror, excitation 405/10 nm filter, and emission 540/25 nm filter; and using 65 light energy, 1 second exposure, and 2x binning settings. […]

[10] = target: Nuclear receptor subfamily 1 group I member 3 (Homo sapiens) (UniProt Q14994); assay: qHTS for Constitutive Androstane Receptor (CAR) Agonist screened against the NCATS CANVASS Library (AID 1347373); conditions: HepG2-hCAR-CYP2B6 luciferase reporter, ONE-Glo luminescence; series mostly up to 46.1 µM;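 also: every well also contained 1.5 µM PK11195 alongside the test compound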
Outline: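 HepG2 cells stably expressing hCAR and a CYP2B6-2.2kb luciferase reporter were treated for 24hr at 37C with compounds (11-point qHTS) in the presence of 1.5uM PK11195. Reporter activation was read by ONE-Glo luminescence.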

Measured: outcome

COc1ccc2[nH]cc(CCNC(C)=O)c2c1
inactive: all assays above
